What all share (experiment): DAPPL (digital affinity profiling via proximity ligation, sequencing); 10 mM Tris-HCl pH 7.5, 50 mM NaCl, 1 mM DTT, 4% glycerol, room temperature, 30 min; GST-TFs on glutathione beads, 16-mer random dsDNA library, 0.1% formaldehyde crosslink after washing; high values mean tight binding
Common to all, as to conditions: protein: recombinant; tags: N-terminal GST; dsDNA, one strand shown

For one experiment, the target named is T1, ERF (Homo sapiens, UniProt P50548 1-548).
T1 sequence: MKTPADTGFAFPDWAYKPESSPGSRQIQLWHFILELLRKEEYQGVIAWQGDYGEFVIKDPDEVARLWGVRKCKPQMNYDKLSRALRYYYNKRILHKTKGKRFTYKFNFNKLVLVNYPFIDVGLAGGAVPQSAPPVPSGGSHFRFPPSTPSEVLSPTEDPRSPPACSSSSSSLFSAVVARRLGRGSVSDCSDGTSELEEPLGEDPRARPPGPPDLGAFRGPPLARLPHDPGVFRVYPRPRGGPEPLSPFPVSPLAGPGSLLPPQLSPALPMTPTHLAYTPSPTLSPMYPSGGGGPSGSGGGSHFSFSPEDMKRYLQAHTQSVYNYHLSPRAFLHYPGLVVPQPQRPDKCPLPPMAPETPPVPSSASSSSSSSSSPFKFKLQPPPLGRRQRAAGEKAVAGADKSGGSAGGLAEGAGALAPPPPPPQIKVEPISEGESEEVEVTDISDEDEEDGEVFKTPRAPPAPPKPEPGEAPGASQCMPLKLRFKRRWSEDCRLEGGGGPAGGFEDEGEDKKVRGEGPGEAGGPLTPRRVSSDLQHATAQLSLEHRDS
The procedure, abridged: (§1)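 A tag-only sample was pooled with DNA-barcoded human transcription factors that had been expressed in yeast as GST fusions and captured on glutathione beads. The pools were incubated for 30 min at room temperature with 200 nmole of a random double-stranded 16-mer DNA library in Tris/NaCl/DTT/glycerol buffer, then washed, crosslinked with 0.1% formaldehyde, proximity-ligated (BsaI/T4 ligase, 1 h, 37 °C), PCR-amplified and sequenced on an Illumina NextSeq500. Binding signal is each hexamer's read frequency for a factor divided by its frequency for the tag-only sample.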

In the next experiment the target is T2, ETV3L (Homo sapiens, UniProt Q6ZN32 1-361).
T2 sequence: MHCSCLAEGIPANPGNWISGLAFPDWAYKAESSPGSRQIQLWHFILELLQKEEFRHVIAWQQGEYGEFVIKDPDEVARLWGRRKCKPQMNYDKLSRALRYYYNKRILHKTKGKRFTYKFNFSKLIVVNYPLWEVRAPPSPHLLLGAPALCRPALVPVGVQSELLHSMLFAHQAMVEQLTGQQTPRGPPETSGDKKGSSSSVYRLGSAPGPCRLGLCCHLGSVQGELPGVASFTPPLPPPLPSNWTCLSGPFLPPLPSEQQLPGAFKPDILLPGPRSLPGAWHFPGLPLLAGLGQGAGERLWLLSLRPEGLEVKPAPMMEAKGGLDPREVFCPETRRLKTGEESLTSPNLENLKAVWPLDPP
The method in brief: as §1

Another experiment deals with T3, ETS2 (Homo sapiens, UniProt P15036 1-469).
T3 sequence: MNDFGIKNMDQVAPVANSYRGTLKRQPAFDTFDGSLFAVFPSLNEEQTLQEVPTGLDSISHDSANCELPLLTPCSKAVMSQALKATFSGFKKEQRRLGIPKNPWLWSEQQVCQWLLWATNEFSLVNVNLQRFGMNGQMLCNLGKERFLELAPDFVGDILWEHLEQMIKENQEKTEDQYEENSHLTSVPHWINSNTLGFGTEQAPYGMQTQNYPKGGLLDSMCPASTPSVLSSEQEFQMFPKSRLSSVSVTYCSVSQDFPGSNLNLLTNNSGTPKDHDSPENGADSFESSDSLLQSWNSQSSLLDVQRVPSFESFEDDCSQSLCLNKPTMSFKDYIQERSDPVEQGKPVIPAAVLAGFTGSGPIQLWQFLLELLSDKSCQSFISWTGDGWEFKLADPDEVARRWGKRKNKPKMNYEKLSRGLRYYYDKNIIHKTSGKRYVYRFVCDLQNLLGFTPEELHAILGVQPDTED
The procedure, abridged: as §1

For a further experiment, the target named is T4, SPDEF (Homo sapiens, UniProt O95238 1-335).
T4 sequence: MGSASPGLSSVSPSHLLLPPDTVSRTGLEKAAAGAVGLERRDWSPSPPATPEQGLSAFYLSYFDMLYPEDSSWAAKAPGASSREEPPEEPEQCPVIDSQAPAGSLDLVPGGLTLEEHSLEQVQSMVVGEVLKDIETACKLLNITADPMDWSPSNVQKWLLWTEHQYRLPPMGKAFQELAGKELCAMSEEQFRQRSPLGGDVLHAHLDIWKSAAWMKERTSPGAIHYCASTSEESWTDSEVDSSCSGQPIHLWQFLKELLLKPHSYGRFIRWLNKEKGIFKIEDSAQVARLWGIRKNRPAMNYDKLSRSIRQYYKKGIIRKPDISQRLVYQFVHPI
The procedure, abridged:
as §1

The target of a further experiment is T5, ETV7 (Homo sapiens, UniProt Q9Y603 1-341).
T5 sequence: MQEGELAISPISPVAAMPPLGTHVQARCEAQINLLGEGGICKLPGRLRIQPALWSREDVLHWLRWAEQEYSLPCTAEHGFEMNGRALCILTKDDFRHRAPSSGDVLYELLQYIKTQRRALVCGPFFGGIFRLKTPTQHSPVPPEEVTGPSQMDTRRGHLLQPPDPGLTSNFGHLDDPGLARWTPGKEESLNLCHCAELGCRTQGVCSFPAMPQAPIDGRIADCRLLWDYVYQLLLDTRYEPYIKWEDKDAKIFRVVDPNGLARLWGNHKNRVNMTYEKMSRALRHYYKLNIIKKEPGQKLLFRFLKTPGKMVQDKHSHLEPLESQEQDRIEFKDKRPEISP
The method in brief: as §1

Another experiment has as its target T6, ETV3 (Homo sapiens, UniProt P41162-2 1-143).
T6 sequence: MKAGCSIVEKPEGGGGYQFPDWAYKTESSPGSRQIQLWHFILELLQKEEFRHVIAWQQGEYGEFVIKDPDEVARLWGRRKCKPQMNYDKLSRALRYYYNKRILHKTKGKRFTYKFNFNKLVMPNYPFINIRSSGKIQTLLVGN
The procedure, abridged:
as §1

In a further experiment the target is ETV6 (Homo sapiens, UniProt P41212 1-452). The method in brief:
as §1

A further experiment has as its target T7, ELF5 (Homo sapiens, UniProt Q9UKW6-2 1-255).
T7 sequence: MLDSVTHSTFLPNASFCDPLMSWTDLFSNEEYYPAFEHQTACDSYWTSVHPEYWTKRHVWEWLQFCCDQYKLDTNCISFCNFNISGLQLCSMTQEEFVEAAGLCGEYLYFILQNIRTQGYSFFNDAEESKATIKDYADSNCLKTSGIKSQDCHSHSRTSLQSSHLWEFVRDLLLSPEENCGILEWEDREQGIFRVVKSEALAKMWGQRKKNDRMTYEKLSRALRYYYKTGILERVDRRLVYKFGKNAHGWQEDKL
The method in brief: as §1

Drawing on article PMC7862700, “An all-to-all approach to the identification of sequence-specific readers for epigenetic DNA modifications on cytosine”, this text covers binding signal for 7 sequences.

ETV6, sequence (P41212 whole entry): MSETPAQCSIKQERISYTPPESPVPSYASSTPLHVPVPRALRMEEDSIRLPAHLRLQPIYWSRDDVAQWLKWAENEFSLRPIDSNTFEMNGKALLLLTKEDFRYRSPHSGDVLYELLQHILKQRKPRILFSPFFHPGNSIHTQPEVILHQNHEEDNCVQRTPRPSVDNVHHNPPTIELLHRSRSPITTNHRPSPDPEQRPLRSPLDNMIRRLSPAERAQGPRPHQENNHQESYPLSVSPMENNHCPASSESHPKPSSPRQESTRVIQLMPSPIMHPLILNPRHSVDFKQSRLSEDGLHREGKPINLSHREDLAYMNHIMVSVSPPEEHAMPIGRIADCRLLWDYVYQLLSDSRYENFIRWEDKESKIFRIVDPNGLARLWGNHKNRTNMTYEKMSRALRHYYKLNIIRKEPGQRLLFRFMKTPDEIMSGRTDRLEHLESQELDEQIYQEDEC

Take GGCATT: the binding signal with ERF is 1.08 fold enrichment (6-mer frequency, TF over GST control); with ETV3L, 1.06 fold enrichment (6-mer frequency, TF over GST control); with ETS2, 1.09 fold enrichment (6-mer frequency, TF over GST control); in the experiment with SPDEF, 1 fold enrichment (6-mer frequency, TF over GST control); with ETV7, 1.05 fold enrichment (6-mer frequency, TF over GST control); with ETV3 it was 1.07 fold enrichment (6-mer frequency, TF over GST control). Further, in the experiment with ETV6, the binding signal is 1.12 fold enrichment (6-mer frequency, TF over GST control).

On to GATACT, for which the binding signal in the experiment with ERF is 1.22 fold enrichment (6-mer frequency, TF over GST control); with ETV3L it was 1.22 fold enrichment (6-mer frequency, TF over GST control); in the experiment with ETS2, 1.09 fold enrichment (6-mer frequency, TF over GST control); with SPDEF, 1.17 fold enrichment (6-mer frequency, TF over GST control); with ELF5, 1.06 fold enrichment (6-mer frequency, TF over GST control); with ETV3, 1.06 fold enrichment (6-mer frequency, TF over GST control). For the same sequence, the binding signal with ETV6 was 1.07 fold enrichment (6-mer frequency, TF over GST control).

Regarding GATACG, the binding signal in the experiment with ERF is 1.12 fold enrichment (6-mer frequency, TF over GST control); with ETV3L it was 1.1 fold enrichment (6-mer frequency, TF over GST control); in the experiment with ETS2, 1.11 fold enrichment (6-mer frequency, TF over GST control); with SPDEF it was 1.35 fold enrichment (6-mer frequency, TF over GST control); with ELF5, 1.1 fold enrichment (6-mer frequency, TF over GST control); with ETV3, 1.12 fold enrichment (6-mer frequency, TF over GST control). In addition, the binding signal in the experiment with ETV6 is 1.09 fold enrichment (6-mer frequency, TF over GST control).

For the sequence CTCGGT, the binding signal is 1.14 fold enrichment (6-mer frequency, TF over GST control) in the experiment with ERF; 1.12 fold enrichment (6-mer frequency, TF over GST control) with ETV3L; 1.11 fold enrichment (6-mer frequency, TF over GST control) with ETS2; 1.02 fold enrichment (6-mer frequency, TF over GST control) with SPDEF; 1.05 fold enrichment (6-mer frequency, TF over GST control) with ETV7; 1.08 fold enrichment (6-mer frequency, TF over GST control) in the experiment with ETV6.

As for TCTACA, the binding signal in the experiment with ERF was 1.31 fold enrichment (6-mer frequency, TF over GST control); in the experiment with ETV3L, 1.21 fold enrichment (6-mer frequency, TF over GST control); in the experiment with ETS2, 1.29 fold enrichment (6-mer frequency, TF over GST control); with SPDEF, 1.27 fold enrichment (6-mer frequency, TF over GST control); with ELF5, 1.19 fold enrichment (6-mer frequency, TF over GST control); with ETV3, 1.18 fold enrichment (6-mer frequency, TF over GST control). Besides, in the experiment with ETV6, the binding signal was 1.19 fold enrichment (6-mer frequency, TF over GST control).

As to GCATTC, the binding signal with ERF is 1.16 fold enrichment (6-mer frequency, TF over GST control); with ETV3L it was 1.07 fold enrichment (6-mer frequency, TF over GST control); with ETS2, 1.08 fold enrichment (6-mer frequency, TF over GST control); with SPDEF, 1.1 fold enrichment (6-mer frequency, TF over GST control); in the experiment with ELF5 it was 1.06 fold enrichment (6-mer frequency, TF over GST control); in the experiment with ETV3, 1.17 fold enrichment (6-mer frequency, TF over GST control). Besides, in the experiment with ETV6, the binding signal was 1.19 fold enrichment (6-mer frequency, TF over GST control).

Take TCAATG: the binding signal in the experiment with ERF was 1.11 fold enrichment (6-mer frequency, TF over GST control); in the experiment with ETV3L it was 1.05 fold enrichment (6-mer frequency, TF over GST control); with ETS2 it was 1.06 fold enrichment (6-mer frequency, TF over GST control); in the experiment with SPDEF, 1.12 fold enrichment (6-mer frequency, TF over GST control); with ETV3, 1.06 fold enrichment (6-mer frequency, TF over GST control); with ETV6, 1.05 fold enrichment (6-mer frequency, TF over GST control).
